Over roughly 39,000 sequences, “fluorescence intensity (a.u.)” has its median near 4,300; the highest 2% begin near 39,000. The full list was thinned out, with the highest values kept by preference.
Target: T1, OsSMF1 (Oryza sativa, UniProt Q6ZLB0 1-436)
T1 sequence: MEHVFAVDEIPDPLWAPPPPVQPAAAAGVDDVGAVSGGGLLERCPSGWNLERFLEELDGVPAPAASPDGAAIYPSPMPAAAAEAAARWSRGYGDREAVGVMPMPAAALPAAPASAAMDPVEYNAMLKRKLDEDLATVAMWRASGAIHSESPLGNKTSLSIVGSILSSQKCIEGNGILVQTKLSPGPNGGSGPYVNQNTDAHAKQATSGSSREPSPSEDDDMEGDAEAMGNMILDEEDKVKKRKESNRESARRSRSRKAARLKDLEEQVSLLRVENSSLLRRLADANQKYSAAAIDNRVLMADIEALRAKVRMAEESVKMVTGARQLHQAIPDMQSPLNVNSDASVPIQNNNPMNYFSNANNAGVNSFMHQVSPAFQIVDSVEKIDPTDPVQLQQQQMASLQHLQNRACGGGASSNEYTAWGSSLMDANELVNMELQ
Assay: protein-binding microarray (RPBM); PBS, 2% BSA, 51.3 ng/ul salmon testes DNA, 50 uM zinc acetate, 200 nM TF, 25 C, 1 h; high values mean tight binding
Conditions: protein: recombinant; tags: N-terminal polyhistidine and DsRed monomer fusion (pET32a); chain copies: 2; label: CyDye5-dUTP incorporated in the synthesized complementary strand; 3' TTTTT single-stranded linker to array surface; dsDNA, one strand shown
Procedure, shortened: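 Using Ni–NTA, transcription factors fused N-terminally to polyhistidine and DsRed were purified after expression in E. coli BL21-CodonPlus. These were incubated at 200 nM with a blocked, double-stranded custom Agilent array for 1 h at 25 °C in a buffer containing 50 µM zinc acetate, and the array was washed. The binding signal is per-feature fluorescence intensity (arbitrary units) on an Axon 4000B scanner.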

Sequence	binding signal
AGCTGGCGGCTGGCGGGTGGTGGTGGTGGCTGGCGGCGGGCGGAGTCACCTAGTGCAG	4500 fluorescence intensity (a.u.)
AACAAGTGTGTTGGTGGTGGTGGAAGTTGTTACAGAATTGCGGAGTCACCTAGTGCAG	3470 fluorescence intensity (a.u.)
ATACTTGGACTATTCTCTTTCGGAAACTTGACTAGTTACACGGAGTCACCTAGTGCAG	43200 fluorescence intensity (a.u.)
TATATGAAATTATTATTTGATTTCTTGATCATATAATGTACGGAGTCACCTAGTGCAG	3440 fluorescence intensity (a.u.)
TAACATCATGTCTAGTTTGTTACCCTATCAAGACTAAAACCGGAGTCACCTAGTGCAG	42600 fluorescence intensity (a.u.)
GGATCAAATTGCCACATATGCGCCACGTTAATGCCACATCCGGAGTCACCTAGTGCAG	8660 fluorescence intensity (a.u.)
TTATTAATATATTTAATTTAATGATCCGAGATAACATATCCGGAGTCACCTAGTGCAG	35600 fluorescence intensity (a.u.)
CACTCCGGCGTGACGGAGCCCTTCCCCGATGTGATGCCTACGGAGTCACCTAGTGCAG	32600 fluorescence intensity (a.u.)
GGCGTATTCCAAAAGCCTTGGCCACCATTATTGCGTGGCACGGAGTCACCTAGTGCAG	6820 fluorescence intensity (a.u.)
AACCCCAGAAACCAGAGGCGGGCTGGTTGATCCATTCTTTCGGAGTCACCTAGTGCAG	45000 fluorescence intensity (a.u.)
ACATCCGAGAGACTAGGCCGACAAATCACCACCGACACGTCGGAGTCACCTAGTGCAG	5890 fluorescence intensity (a.u.)
GACGACTGCTGGTACACGGACATGAGGCTGCAGCCGACGACGGAGTCACCTAGTGCAG	3480 fluorescence intensity (a.u.)
TACTTTCAACTCTAACTTGAAAACTTTCAACTTTGACTTGCGGAGTCACCTAGTGCAG	3860 fluorescence intensity (a.u.)
AGCCAGCCCAAAAGCCACGCCGTCCACTCCATCTCCGCCTCGGAGTCACCTAGTGCAG	48000 fluorescence intensity (a.u.)
GCACCTTGAATGAATTATCTAGCAAAGCCAGCGTAGACGTCGGAGTCACCTAGTGCAG	30200 fluorescence intensity (a.u.)
GTGAGAACTGAGAGGAGCGTCGGAAGAAGACCGGAAGAAGCGGAGTCACCTAGTGCAG	4580 fluorescence intensity (a.u.)
GCTCCTCACCCGCCGTGAACCCAACCCACATCCGCTGACGCGGAGTCACCTAGTGCAG	3300 fluorescence intensity (a.u.)
CCAACGTCGTACATCCCTCCACGTCATCGATCCGCGCCGCCGGAGTCACCTAGTGCAG	35200 fluorescence intensity (a.u.)
TCCTTTGGAACATAAAAGTGACGTAGGCATGCAAATTTGTCGGAGTCACCTAGTGCAG	13700 fluorescence intensity (a.u.)
AAGGTGAGGTTGGTCAACATTTGTCATCAAATTTTGATCACGGAGTCACCTAGTGCAG	3400 fluorescence intensity (a.u.)
ACTTACACAGTAATTACACCTCACTTACACCCGCTTACACCGGAGTCACCTAGTGCAG	5410 fluorescence intensity (a.u.)

Sequence	binding signal
GTCAAAGTTATAAAAGTTTGACCTCAACTTTGTCCAAAACCGGAGTCACCTAGTGCAG	24200 fluorescence intensity (a.u.)
ATCAACAACTGTATTTAAAATGGGACGAATAGAGTAAATGCGGAGTCACCTAGTGCAG	20200 fluorescence intensity (a.u.)
ATGTGACTACCACCTCTAAATTTATCTATTTTATTCACTCCGGAGTCACCTAGTGCAG	18600 fluorescence intensity (a.u.)
ACAGACTTGTTTAAGTTACAAGACGATACTATAAGAATTTCGGAGTCACCTAGTGCAG	41100 fluorescence intensity (a.u.)
GCTTGCGCCAAAACCAAACATAGAGCAGCAATAGAGAGGACGGAGTCACCTAGTGCAG	3610 fluorescence intensity (a.u.)
CTCCTCTCCTCCCTCCTCGACTTCTCCGCTTTCTCCGCCTCGGAGTCACCTAGTGCAG	3230 fluorescence intensity (a.u.)
AAGAAATCTCTTCATAGATCTCCTGATGAAAGAATTTAACCGGAGTCACCTAGTGCAG	3730 fluorescence intensity (a.u.)
GAGTTGTGCAGCCAAGTCAGCTGCACATGGGGAACAAGCGCGGAGTCACCTAGTGCAG	6520 fluorescence intensity (a.u.)
TCGGCATGGGCGGTGGCGCTGGCGCGTCCTCCGATCCCGTCGGAGTCACCTAGTGCAG	19900 fluorescence intensity (a.u.)
AAATAATTTATGAATAAAACTTTTATCTACGTGTTCTTAACGGAGTCACCTAGTGCAG	4110 fluorescence intensity (a.u.)
GTTTTATTGTTGAATTTTATATATTGTCACGTCCCCTTTTCGGAGTCACCTAGTGCAG	4350 fluorescence intensity (a.u.)
CCGGCCCAACACCACTAACACGTTCAGCCCCAATCCCCAACGGAGTCACCTAGTGCAG	42400 fluorescence intensity (a.u.)
ATTTAACTGCATAGAAGTGTATAAGTAAAATAATTTATTCCGGAGTCACCTAGTGCAG	4320 fluorescence intensity (a.u.)
TGTGGTTGGTGTCGATTTGGAATGGGGTGAAATGGACTGGCGGAGTCACCTAGTGCAG	3260 fluorescence intensity (a.u.)
CCTGAGGAGGGAAGGGTCGATGTGGAGGAGCGGCGGCGACCGGAGTCACCTAGTGCAG	3500 fluorescence intensity (a.u.)
TGTTTGTATAATTTTGAGTTATCAACAGTCGCGATGGAGACGGAGTCACCTAGTGCAG	24900 fluorescence intensity (a.u.)
TTGGAGGGGAAGCTATCGTGTATCCACTGCGGAGCACGGCCGGAGTCACCTAGTGCAG	3650 fluorescence intensity (a.u.)
TTGGAGTCCGTGCTGCAGCTGGCTACAGATCTGTAGCCCGCGGAGTCACCTAGTGCAG	37600 fluorescence intensity (a.u.)
AAATATAGAGATTTATTAACATAACAGCCTATCCACGTGGCGGAGTCACCTAGTGCAG	17200 fluorescence intensity (a.u.)
TGGAGGAAGTCAGTAGGATCCCACGTGTCATACTCACACCCGGAGTCACCTAGTGCAG	22200 fluorescence intensity (a.u.)
TATATAACCTAAAATGGAGGAAGTAGGAAATATGTAATTCCGGAGTCACCTAGTGCAG	4630 fluorescence intensity (a.u.)

From PMC7819943, “Rice protein-binding microarrays: a tool to detect cis-acting elements near promoter regions in rice”
